uPA surface inh = cell surface uPA generation inhibition; cell surface uPA generation assay, qHTS; Potency, µM (highest dose often 38.3 µM), without a hit: at the highest dose activity change, negative = inhibition, most hits filed as inhibitors; 330,000 tested, 0.31% active; AID 540303; active = well fitted inhibition curve with a large enough effect; inconclusive = small, poorly fitted or top-dose-only effect; inactive = no such curve, though single readings can be large or run the other way; tested in mouse RAW 264.7 cells; also: potency is read from the fitted curve at half-maximal effect; nearly all actives have a fitted effect of over 55% in size
TDP1 cell CPT = DT40-hTDP1 cell growth loss with CPT; Potency, µM (top dose mostly 46.2 µM), inactives show at the highest dose activity change, negative = growth inhibition, usual class: inhibitors; 420,000 tested, 12% active; chicken DT40 Tdp1-/-;hTDP1 cells + 20 nM CPT, ATP luminescence, 48 h; AID 686979; also: potency is read from the fitted curve at half-maximal effect; nearly all actives have a fitted effect of over 55% in size
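Chicken DT40 Tdp1-/- cells stably complemented with human TDP1 were seeded at 400 cells/well in medium containing 20 nM camptothecin, exposed to pin-transferred compounds, and grown at 37 °C for at least 48 hr. Viability was read as ATP luminescence.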
TDP1 cell noCPT = qHTS for Inhibitors of human tyrosyl-DNA phosphodiesterase 1 (TDP1): qHTS in cells in absence of CPT | DT40 Tdp1-/- hTDP1 cells, no CPT, ATP luminescence, 48 h | Potency, µM (series often up to 46.2 µM), for inactives: top-dose activity change, negative = growth inhibition, actives largely listed as inhibitors | 420,000 tested, 15% active | AID 686978, 2013; also: potency is read from the fitted curve at half-maximal effect; nearly all actives have a fitted effect of over 55% in size
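Readout: luminescence from CellTiter-Glo after 30 min in the dark at RT. Cells: DT40 Tdp1-/- with stable hTDP1, 400/well. Exposure: compounds alone, ≥48 hr, 37 °C.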
IL-1B inflam inh = blocks inflammasome-driven IL-1 beta release | THP-1 LPS/ATP IL-1B secretion, AlphaLISA, 16 h; stronger effect = lower value | activity change, % at 57.5 µM | 360,000 tested, 4.7% active; in the data active = activity change below about -50%; inconclusive = mostly about -30% to -49%
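Secreted IL-1B measured by AlphaLISA bead assay after 16 h compound exposure of THP-1 cells; compounds (final up to 57.5 uM) added 1 h before LPS (250 ng/mL) and ATP (1.25 mM) stimulation; lower signal means less secretion.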
HT1080 IDH1KD tx = HT-1080 IDH1 knockdown cell toxicity (counter line). HT-1080 IDH1 knockdown viability, ATP luminescence, 48 h. Potency, µM (series often up to 46.1 µM), without a hit: top-dose activity, negative = toxicity, most hits filed as cytotoxic. 360,000 tested, 2% active;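 also: potency is read from the fitted curve at half-maximal effect; 0% = DMSO wells and -100% = cell-free medium wells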
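% activity derives from luminescence (CellTiter-Glo), normalised to DMSO and no-cell wells. HT-1080-IDH1KD cells, 750/well, had 48 h compound exposure at 37 °C.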
HT1080-NT tox = kills 2HG-producing HT-1080-NT fibrosarcoma cells; HT-1080-NT fibrosarcoma viability, CellTiter-Glo ATP luminescence, 48 h; Potency, µM (top dose mostly 46.1 µM), without a hit: top-dose activity, negative = less viability, usual class: cytotoxic; 360,000 tested, 1.6% active; AID 686970;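 also: NT is the 2HG producing partner of a matched IDH1 knockdown line; potency is read from the fitted curve at half-maximal effect; 0% = DMSO-treated cells and -100% = media-only wells without cells; nearly all actives have a fitted effect of over 55% in size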
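Viability by CellTiter-Glo luminescence after 48 h compound exposure at 37C of HT-1080-NT cells (750/well, RPMI, 5% FBS). % activity scaled between DMSO wells and medium-only wells, then curve-fitted and categorized by curve class.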
Numbers without * were called inactive. Most compounds without a hit are left out; they make up all but 19% or so of the library. Unless noted, calls follow the shape of the dose curve; as a rule, active = well fitted curve in the direction sought with a large enough effect; inconclusive = small, poorly fitted or top-dose-only effect, or another doubt; inactive = no such curve, though single readings can be large; an effect the other way counts as inactive or inconclusive. Unless noted, % is scaled to controls: 0 for no effect and ±100 for the full control effect.

Cc1nnc(NCC=Cc2ccccc2)s1 was read as TDP1 cell CPT -0.5%, TDP1 cell noCPT -4.8%, IL-1B inflam inh 32.2, HT1080 IDH1KD tx 6.1% and HT1080-NT tox 22.0%.
Screening Cc1sc2nc(COC(=O)c3ccc(O)cc3)[nH]c(=O)c2c1C returned uPA surface inh 2.7%, TDP1 cell CPT inconclusive, TDP1 cell noCPT 18.4µM*, IL-1B inflam inh 8.4, HT1080 IDH1KD tx 0.0% and HT1080-NT tox 3.9%.
`Cc1ccc(S(=O)(=O)CCCS(=O)(=O)c2ccc(C)cc2)cc1` gave uPA surface inh 3.8%, TDP1 cell CPT 6.8%, TDP1 cell noCPT -14.7%, IL-1B inflam inh 15.5, HT1080 IDH1KD tx -1.1% and HT1080-NT tox 10.9%.
CCC(=O)NC(c1ccco1)c1cc(Cl)c2ccccc2c1O (stereo not drawn) was read as uPA surface inh -7.4%.
For Cc1cc(C)nc(SCC(=O)c2ccc(O)c(O)c2)n1 the results were uPA surface inh inconclusive, TDP1 cell CPT inconclusive, TDP1 cell noCPT inconclusive, IL-1B inflam inh 46.3, HT1080 IDH1KD tx -13.0% and HT1080-NT tox -6.2%.
O=c1[nH]c2cc3c(cc2cc1CN(Cc1cccs1)Cc1nnnn1Cc1ccco1)OCCO3 was read as uPA surface inh -5.7%, TDP1 cell CPT 14.6µM*, TDP1 cell noCPT 16.4µM*, IL-1B inflam inh -23.8, HT1080 IDH1KD tx 10.6% and HT1080-NT tox 10.0%.
Cc1cccc(NC(=O)CCS(=O)(=O)c2ccc3c(c2)NC(=O)CS3)n1 was read as uPA surface inh -16.2%, TDP1 cell CPT inconclusive, TDP1 cell noCPT inconclusive, IL-1B inflam inh 11.1, HT1080 IDH1KD tx 19.0% and HT1080-NT tox 15.0%.
Screening COc1cc(C(=O)NNC(=O)c2ccccc2Br)ccc1OCC(=O)N1CCOCC1 returned uPA surface inh 15.0%, TDP1 cell CPT 9.8%, TDP1 cell noCPT -3.1%, IL-1B inflam inh 3.7, HT1080 IDH1KD tx 13.6% and HT1080-NT tox 4.3%.
Screening Cc1ccc(NC(=O)CSc2nc(C3CCCC3)nc3c2c(=O)n(C)c(=O)n3C)c(C)c1 returned TDP1 cell CPT -19.9% and TDP1 cell noCPT 6.3%.
O=C(C[n+]1cccc(Br)c1)c1ccccc1 was read as uPA surface inh -1.6%, TDP1 cell CPT -5.1%, TDP1 cell noCPT 9.0%, IL-1B inflam inh 5.2, HT1080 IDH1KD tx -0.8% and HT1080-NT tox 9.4%.
Cc1cccc(S(=O)(=O)NC(=O)C2(C)CCN2C(=O)CCC2CCCC2)c1 (stereo not drawn) was read as TDP1 cell CPT -1.4%, TDP1 cell noCPT 16.3%, IL-1B inflam inh 25.2, HT1080 IDH1KD tx 8.7% and HT1080-NT tox 1.3%.
COC(=O)C(C)NC(=O)c1cn(-c2ccccc2OC)c(=O)c2ccccc12 (stereo not drawn) was read as uPA surface inh 5.4%, TDP1 cell CPT -13.1%, TDP1 cell noCPT -0.2%, IL-1B inflam inh 38.3, HT1080 IDH1KD tx 2.6% and HT1080-NT tox 9.2%.
`CCc1ccc(C(=O)c2cn(Cc3ccccc3)c3cc(OC)c(OC)cc3c2=O)cc1` gave TDP1 cell CPT 16.4µM* and TDP1 cell noCPT 16.4µM*.
`Cc1ccc(S(=O)(=O)CC(=O)Nc2cccc(C)n2)cc1` gave uPA surface inh -1.7%, TDP1 cell CPT inconclusive, TDP1 cell noCPT -26.3%, IL-1B inflam inh -21.4, HT1080 IDH1KD tx 14.9% and HT1080-NT tox 9.1%.
O=C(C1CCCCC1)N1CCC2CC1c1cc(-c3ccc4c(c3)OCO4)ccc12 (stereo not drawn) was read as TDP1 cell CPT 18.4µM*, TDP1 cell noCPT 18.4µM*, IL-1B inflam inh 34.8, HT1080 IDH1KD tx inconclusive and HT1080-NT tox inconclusive.
CCOC(=O)Cn1nnnc1CN(Cc1ccccc1)Cc1cc2cc(CC)ccc2[nH]c1=O was read as uPA surface inh -1.2%, TDP1 cell CPT 20.6µM*, TDP1 cell noCPT inconclusive, IL-1B inflam inh -91.4*, HT1080 IDH1KD tx -12.8% and HT1080-NT tox 0.7%.
`Cc1ccc(Cl)cc1-c1cc(C(=O)NCc2cc(C(F)(F)F)cc(C(F)(F)F)c2)[nH]n1` gave TDP1 cell CPT inconclusive, TDP1 cell noCPT 20.6µM*, IL-1B inflam inh inconclusive, HT1080 IDH1KD tx inconclusive and HT1080-NT tox inconclusive.
`O=C(c1csnn1)N1CCC2(CCCN(Cc3cc(C(F)(F)F)cc(C(F)(F)F)c3)C2)CC1` gave TDP1 cell CPT 4.7% and TDP1 cell noCPT -3.8%.
For CC(=O)C1=C(c2ccc(Cl)c(Cl)c2)N(C(C)=O)n2cnnc2S1 the results were TDP1 cell CPT 2.59µM* and TDP1 cell noCPT 2.91µM*.
For CC(C)(C)NC(=O)c1ccc2nsnc2c1 the results were uPA surface inh 4.4%, TDP1 cell CPT 3.5%, TDP1 cell noCPT -0.8%, IL-1B inflam inh 0.8, HT1080 IDH1KD tx 9.9% and HT1080-NT tox 12.8%.
For CCN(CC)c1ccc(CNCc2cccs2)cc1 the results were uPA surface inh -14.9%, TDP1 cell CPT 16.4µM*, TDP1 cell noCPT 20.6µM*, IL-1B inflam inh inconclusive, HT1080 IDH1KD tx -24.9% and HT1080-NT tox -12.9%.
For CCC(C)c1ccc(NC(=S)Nc2ccc(OC)cc2)cc1 (stereo not drawn) the results were uPA surface inh -1.8%, TDP1 cell CPT 23.1µM*, TDP1 cell noCPT 16.4µM*, IL-1B inflam inh -18.2, HT1080 IDH1KD tx -14.3% and HT1080-NT tox -8.9%.
Screening Cc1nc2ccccc2cc1OCc1ccccc1 returned uPA surface inh -12.1%, TDP1 cell CPT 11.6µM*, TDP1 cell noCPT 16.4µM*, IL-1B inflam inh 23.6, HT1080 IDH1KD tx -5.0% and HT1080-NT tox 4.7%.
CC(=O)N1CCC2(CCCN(C(=O)Nc3cccc(F)c3)C2)CC1 was read as TDP1 cell CPT -5.0% and TDP1 cell noCPT 8.2%.
`Cc1cccc(C(C)C)c1NC(=O)COC(=O)CCC(=O)N(CC(C)C)c1c(N)n(CC(C)C)c(=O)[nH]c1=O` gave TDP1 cell CPT -2.1%, TDP1 cell noCPT -15.7%, IL-1B inflam inh 13.3, HT1080 IDH1KD tx 15.6% and HT1080-NT tox 12.9%.

Bioassay records (PubChem BioAssay)
